BAZ2B inh: BAZ2B (human) inhibition; AlphaScreen BAZ2B-H3K14Ac peptide displacement; Potency, µM (series often up to 114 µM), for the others: at the top dose activity change, negative = inhibition, actives largely listed as inhibitors; 360,000 compounds, 4.4% hits; note: % is set by controls: 0 for no effect and ±100 for the full control effect; nearly all actives have a fitted effect of over 60% in size
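Inhibition is scored as reduced AlphaScreen emission. The BAZ2B/b-H3(5-23)K14Ac complex (50 nM each) in PBS pH 7.4, 0.01% Tween-20 meets compound (up to 110 uM) for 30 min at RT before bead addition.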
Sfp PPTase inh: Sfp phosphopantetheinyl transferase inhibition | Biochemical Sfp PPTase activity, qHTS | Potency, µM, without a hit: largest response in the series, negative = inhibition, actives largely listed as inhibitors | 310,000 compounds, 3.5% hits;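 note: the enzyme is Sfp with the accession as filed and its product quenches rhodamine fluorescence; 0% = enzyme reaction without inhibitor and -100% = no enzyme wells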
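Fluorescence-quenching assay with 15 nM Sfp, 5 uM rhodamine-CoA and 12.5 uM BHQ-2-labelled ybbR peptide in pH 7.6 Hepes/MgCl2 buffer. Enzyme was pre-incubated with compound for 15 min at room temperature. Rate was taken from the 30-min fluorescence change (525/598 nm).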
HP1b chromo inh: blocks HP1-beta chromodomain binding to methylated histone tails | P83916 | AlphaScreen HP1-beta / biotin-H3K9me3 peptide binding | Potency, µM (titrated, usually from 114 µM), for the others: top-dose activity change, negative = inhibition, usual class: inhibitors | 390,000 compounds, 0.56% hits | AID 540317; note: nearly all actives have a fitted effect of over 70% in size
Target sequence (P83916 whole entry, looked up): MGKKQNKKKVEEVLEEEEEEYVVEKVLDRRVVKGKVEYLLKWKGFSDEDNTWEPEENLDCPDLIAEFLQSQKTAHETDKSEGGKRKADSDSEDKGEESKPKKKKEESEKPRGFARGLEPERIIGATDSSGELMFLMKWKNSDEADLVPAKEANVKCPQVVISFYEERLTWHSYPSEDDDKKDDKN
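HP1-beta protein (50 nM final) preincubated 30 min at room temperature with biotinylated H3(1-18)K9me3 peptide (50 nM) in PBS pH 7.4, 0.01% Tween-20, then compound added for 30 min. AlphaScreen streptavidin donor/nickel chelate acceptor beads (10 ug/mL final), 30 min dark, luminescence read.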
TDP1 block: inhibitors of human tyrosyl-DNA phosphodiesterase TDP1. 350,000 compounds, 0.28% hits. Potency, µM (titrated, usually from 130 µM), without a hit: at the top dose activity change, negative = inhibition, most hits filed as inhibitors. recombinant TDP1, AlphaScreen DNA substrate cleavage. Q9NUW8; note: % is set by controls: 0 for no effect and ±100 for the full control effect; nearly all actives have a fitted effect of over 40% in size
Target sequence (Q9NUW8 whole entry, looked up): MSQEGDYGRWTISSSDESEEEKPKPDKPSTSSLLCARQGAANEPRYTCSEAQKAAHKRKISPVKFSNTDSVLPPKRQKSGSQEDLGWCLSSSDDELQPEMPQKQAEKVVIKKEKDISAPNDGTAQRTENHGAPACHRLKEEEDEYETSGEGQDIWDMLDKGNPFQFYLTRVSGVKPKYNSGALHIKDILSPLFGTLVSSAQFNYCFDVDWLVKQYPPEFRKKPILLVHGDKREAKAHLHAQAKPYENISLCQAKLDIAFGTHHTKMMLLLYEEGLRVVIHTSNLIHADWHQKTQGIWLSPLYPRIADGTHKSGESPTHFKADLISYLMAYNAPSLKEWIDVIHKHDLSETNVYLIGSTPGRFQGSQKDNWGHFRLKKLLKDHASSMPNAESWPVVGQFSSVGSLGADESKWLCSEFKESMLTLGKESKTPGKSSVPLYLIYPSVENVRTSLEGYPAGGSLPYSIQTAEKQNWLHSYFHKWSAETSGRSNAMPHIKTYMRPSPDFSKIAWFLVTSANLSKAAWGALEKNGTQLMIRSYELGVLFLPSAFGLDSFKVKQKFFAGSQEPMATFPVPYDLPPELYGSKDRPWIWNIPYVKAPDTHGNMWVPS
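Steps: enzyme plus compound, 15 min RT; add biotin/phosphotyrosine-FITC oligonucleotide (15 nM final), react 5 min; add donor/acceptor beads (10 ug/ml final), 10 min; read AlphaScreen. Tdp1 at 1 nM final.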
G9a inh: G9a (human) methyltransferase inhibition. 350,000 compounds, 8.8% hits. AID 504332. G9a H3K9 monomethylation, AlphaScreen, 2 h. Potency, µM (highest dose often 102 µM), for inactives: at the top dose activity, negative = inhibition, usual class: inhibitors; note: % is set by controls: 0 for no effect and ±100 for the full control effect; nearly all actives have a fitted effect of over 75% in size
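Signal arises when biotinylated H3K9 peptide, once monomethylated, bridges streptavidin donor and antibody-captured acceptor beads. Enzyme at 20 nM was preincubated 15 min with test compounds; peptide 500 nM and SAM 20 uM then reacted for 2 h.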
JMJD2A Tudor inh: JMJD2A Tudor domain (human) inhibition; AlphaScreen JMJD2A-Tudor / H3K4me3 peptide binding; 390,000 compounds, 4.4% hits; Potency, µM (top dose mostly 114 µM), without a hit: top-dose activity change, negative = inhibition, actives largely listed as inhibitors; AID 504339; note: % is set by controls: 0 for no effect and ±100 for the full control effect; nearly all actives have a fitted effect of over 50% in size
* hit, by the source's call; ? = inconclusive; · = no result shown; [ ] = another dose, or the depositor's remark. Rows were chosen to be rich in hits. Some 12% of all compounds tested hit in one or more screens of this group. Calls come from the whole dose curve; as a rule, active = well fitted curve in the direction sought with a large enough effect; inconclusive = small, poorly fitted or top-dose-only effect, or another doubt; inactive = no such curve, though single readings can be large; an effect the other way counts as inactive or inconclusive. Potency is the fitted concentration of half-maximal effect.

SMILES	BAZ2B inh	Sfp PPTase inh	HP1b chromo inh	TDP1 block	G9a inh	JMJD2A Tudor inh
CCCc1cc(=O)oc2cc(C)cc(OC(C)C(=O)NCc3ccncc3)c12 (centres undefined)	-17.7%	22.7%	69.8%	5.1%	9.2%	-10.3%
O=C(CCN1C(=O)/C(=C\c2ccco2)SC1=S)Nc1ccc(C(=O)O)c(O)c1	35.5µM*	44.7µM*	?	·	?	56.2µM*
O=C(O)COc1ccc2c(c1)O/C(=C\c1cccs1)C2=O	-16.2%	-9.4%	21.1%	3.9%	-37.4%	-0.7%
O=C1CCc2cc(NS(=O)(=O)c3ccc([N+](=O)[O-])cc3)cc3c2N1CCC3	-30.9%	·	14.6%	-5.5%	35.5µM*	-11.7%
CCOc1ccc(-c2nn(CC(=O)NC3CCCC3)c3c2cnc2ccc(F)cc23)cc1	-7.6%	·	88.5%	5.8%	19.2%[59 µM]	-11.7%
COc1ccc(CN(C)CC(O)COc2ccc(-c3ccccc3)cc2)cc1OC (centres undefined)	79.4µM*	-12.6%	50.1µM*	6.8%	39.8µM*	35.5µM*
O=C(Cc1ccc2c(c1)OCCO2)N1CCN(c2ccccc2)CC1	-14.9%	12.3%	-8.3%	0.0%	50.1µM*	-27.4%
Cc1ccc2c(c1)c(=O)c(C(=O)c1ccc3c(c1)OCO3)cn2Cc1ccc(Cl)cc1	?	·	25.8%	2.3%	-40.1%[59 µM]	-31.6%
c1cc2c(cc1Nc1nc(-c3ccc4c(c3)OCO4)cs1)OCCO2	?	-83.2%	-0.1%	5.7%	?	-32.4%
C=CCNC(=S)N/N=C/c1ccc(-c2cc(Cl)ccc2Cl)o1	-23.7%	-8.3%	31.5%	5.3%	-33.5%	-10.7%
O=C(O)c1c[nH]c(=S)n1-c1ccc(F)cc1	?	11.2µM*	50.5%	·	28.2µM*	?
COc1ccccc1-n1nnnc1SCC(=O)Nc1oc(C)c2c(C)n[nH]c(=O)c12	-6.4%	·	44.9%	-11.2%	11.2µM*	-14.9%
C#C[C@]1(O)CC[C@@H]2[C@H]3CCC4=CC(=O)CC[C@H]4[C@H]3C(=C)C[C@@]21CC	·	6.3%	·	·	2.8%[12.7 µM]	·
Cc1ccc(S(=O)(=O)N2CCN(C(=O)c3ccco3)CC2)cc1	-12.8%	4.6%	-8.4%	3.2%	-4.4%	?
COc1cc2oc(=O)c(CC(=O)NCCc3ccccc3)c(C)c2cc1Cl	-9.2%	·	43.3%	3.7%	-4.0%[59 µM]	-12.5%
COc1cccc(-n2c(SCC(=O)Nc3nnc(C)s3)nc3c([nH]c4ccccc43)c2=O)c1	2.2%	·	26.0%[57 µM]	3.3%	3.1%[59 µM]	50.1µM*
COc1ccc(N2CC(C(=O)Nc3nnc(SCc4cccnc4)s3)CC2=O)cc1 (centres undefined)	-13.5%	-14.7%	30.9%	7.7%	50.1µM*	-13.1%
O=C(CCn1c2c(c3ccccc31)CCCC2)NNC(=O)c1ccccc1Cl	-7.0%	17.3%	25.5%	5.7%	-1.5%	-13.8%
COc1ccc(CN(C)CC(=O)Nc2c(C)cccc2C)c(OC)c1	-15.4%	16.9%	9.2%	0.0%	-16.3%	-12.6%
O=C1C(c2ccc(F)cc2)N(Cc2ccccc2Cl)C(=O)CN1C1CCCCC1 (centres undefined)	5.0%	·	-4.5%	5.2%	4.7%[59 µM]	-18.0%
Cc1cc(C)c2sc(N(CCN(C)C)C(=O)c3cc(Cl)sc3Cl)nc2c1	·	-11.3%	4.7%	8.1%	44.7µM*	?
NS(=O)(=O)c1ccc(-c2ccc(/C=C3\C(=O)Nc4ccccc43)o2)cc1	-37.8%	12.4%	·	·	·	·
COc1cc(/C=N/NC(=O)CC#N)cc(Br)c1O	50.1µM*	-0.2%	?	-6.1%	0.7%	35.5µM*
Cc1ccc(CN2C(=O)C(C)Nc3ncnc(N4CCN(c5ccccn5)CC4)c32)cc1 (centres undefined)	?	·	9.5%	-0.2%	-3.5%[2.33 µM]	79.4µM*
COCC(=O)Nc1ccc(N2CCOCC2)c(S(=O)(=O)Nc2ccccc2OC)c1	·	·	?	0.7%	·	-32.9%
SMILES	BAZ2B inh	Sfp PPTase inh	HP1b chromo inh	TDP1 block	G9a inh	JMJD2A Tudor inh
Cc1ccc(C(=O)c2coc3cc([N+](=O)[O-])c(O)c([N+](=O)[O-])c23)cc1	44.7µM*	39.8µM*	?	0.0%	8.91µM*	56.2µM*
Cn1cccc1/C=C1\CCC/C(=C\c2cccn2C)C1=O	22.4µM*	-23.4%	22.4µM*	11.8%	?	56.2µM*
Cn1cc(CN2CCc3c([nH]c4ccccc34)C2C2CCCCC2)cn1 (centres undefined)	44.7µM*	?	8.3%	-5.6%	44.7µM*	-16.5%[57.1 µM]
CCN1CCN(CCNC(=O)Nc2ccc([N+](=O)[O-])cc2)CC1	-5.7%	-0.2%	27.7%	-2.3%	-41.6%	7.7%
O=C(Nc1ccc(-c2csc(Nc3ccc(Cl)cc3)n2)cc1)c1ccccc1	·	·	25.5%	-0.2%	·	-11.4%
NS(=O)(=O)c1ccc(N/C=C\C(=O)c2ccc3ccccc3c2)cc1	?	-4.9%	27.3%	0.0%	8.91µM*	-24.7%
COc1ccc(N2CCN(C(=O)c3cc(NS(=O)(=O)c4ccc(F)cc4)ccn3)CC2)cc1	-12.1%	·	25.8%	-6.2%	?	-16.2%
COc1cccc(-c2nc(N3CCCCC3)c3ccccc3n2)c1O	·	·	?	·	·	35.5µM*
CCCCc1cc(=O)oc2cc(C)cc(OCC(=O)N3C[C@H]4C[C@@H](C3)c3cccc(=O)n3C4)c12	-17.0%	12.3%	20.9%	·	6.2%[12.7 µM]	-17.0%
CN(C)CCNc1nc(-c2ccco2)c2c(c1C#N)CC(C)(C)OC2	2.5%	-1.0%	36.7%	-3.2%	8.0%	0.8%
CC(C)Nc1nnc(SCC(=O)Nc2ccc(F)cc2)s1	3.4%	-11.8%	11.4%	5.8%	39.8µM*	-5.5%
CCOC(=O)C1=C(O)/C(=C\c2ccc(CNC(=O)C(=O)Nc3ccccc3)o2)N=C1C	56.2µM*	31.6µM*	0.8%	-4.9%	?	?
O=C(CCc1nnc2ccc(N3CCCC3)nn12)Nc1ccc(F)cc1F	-5.1%	19.4%	44.3%	4.9%	13.4%	2.7%
O=c1nccc(N/N=C/c2ccccc2O)[nH]1	50.1µM*	10.5%	25.1%[57 µM]	·	39.7%	?
COc1ccccc1-c1ccc2ncnc(NCc3cnc(C)cn3)c2c1	·	-17.2%	·	·	2.8%[0.501 µM]	·

High-throughput results: PubChem BioAssay, National Center for Advancing Translational Sciences (NCATS)
